From PubChem BioAssay (NCATS)
Results filed as inconclusive are left out. Values without a mark were called inactive. The call rests on the fitted dose curve; in most records, active means well fitted cell-killing curve with a large enough effect; inconclusive means small, poorly fitted or top-dose-only effect; inactive means flat fitted curve, though single readings scatter.

Test: qHTS of pediatric cancer cell lines to identify multiple opportunities for drug repurposing: Primary screen for control Hh wild type fibroblast cells (AID 1347106);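 further: a drop in luminescence marks cytotoxicity and a rise apparent proliferation; nearly all actives have a fitted effect of over 55% in size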
Settings: Hh wild-type fibroblast viability, CellTiter-Glo luminescence, 48 h; series mostly up to 46 µM; activity change, negative = cytotoxic: at the top concentration
Excerpt: Drug repurposing or repositioning has been offered as a strategy for drug development in oncology programs. This approach has special potential for childhood cancers and other rare or orphan diseases, where the expected return on new drug development has been a disincentive to pharmaceuticals.
In this project we exploit the poly-pharmacology of drugs to discover new indications via phenotypic screening of a panel of 19 well-characterized cell lines derived from solid tumors seen in children and adolescents. The goal is to identify approved drugs with previously unrecognized anticancer properties that has the potential to reveal new mechanisms and biological processes involved in carcinogenesis or drug resistance. We employed a titration-based paradigm (quantitative high-throughput screening or qHTS), where all compounds were tested at multiple concentrations for their effect on cell viability. Concentration-response curves (CRCs) were derived directly from the primary screen, and both potency and efficacy values were used to identify compounds with robust bioactivity profiles. We screened the NIH Chemical Genomics Center (NCGC) Pharmaceutical Collection (NPC) and Mechanism Interrogation Plate (MIPE) small molecule collections of approved and investigational compounds against these cell lines; and measured metabolically active cells after 48 hours of compound treatment as a proxy for cell viability.
Assay Submitter: Nathalia J. Martinez, National Center for Advancing Translational Sciences, National Institutes of Health, Rockville, MD, USA; email: natalia.martinez@nih.gov
[1] Shen, M et al. Quantitative high-throughput phenotypic screening of pediatric cancer cell lines identifies multiple opportunities for drug repurposing. Oncotarget 2017 Dec 19;9(4):4758-4772. PMID 29435139.
The cells were obtained from University of North Carolina (UNC), Pediatric Preclinical Testing Program (PPT), and Coriell Institute (CI).
qHTS cell viability assay:
Cells were assayed in growth media at a density of 500-1,000 cells/well. Five microliters of cells were dispensed into 1,536-well, white, solid-bottom, TC-treated plates (Greiner Bio One) using a multidrop dispenser and incubated at 37 degrees C, 5% CO2, under a humidified atmosphere for 5 hours. Twenty-three nanoliters of compounds and controls (neutral control DMSO or positive control bortezomib at final concentration of 2.3 µM) were subsequently transferred by Kalypsys pintool. For primary screens, the MIPE collection was tested at 11-point dilutions (final concentrations range from 0.78 nM to 46 µM) and the NPC collection at 8-point dilutions (final concentrations range from 0.59 nM to 46 µM). Compounds tested in follow-up screens were assayed at 11-point dilutions. Cells were incubated for 48 hours, followed by addition of 3 µL of CellTiter-Glo (Promega). After a 15 min incubation at room temperature, samples were analyzed for luminescence intensity using a ViewLux High-throughput CCD imager equipped with clear filters.
On the % scale 0 is the no-effect control and ±100 the full control effect.

Structure (SMILES)	activity change, negative = cytotoxic
Cc1c(C(N)=O)cc([N+](=O)[O-])cc1[N+](=O)[O-]	-5.46%
C#C[C@]1(OC(C)=O)CC[C@H]2[C@@H]3CCC4=C[C@@H](OC(C)=O)CC[C@@H]4[C@H]3CC[C@@]21C	13.7%
COc1ccc(C2C(=O)c3ccccc3C2=O)cc1	4.54%
CN(C/C=C/c1ccccc1)Cc1cccc2ccccc12	-21.7%
Cc1c(C(C)C)c(=O)n(-c2ccccc2)n1C	15.8%
CC(=O)OCC(=O)[C@@]1(OC(C)=O)[C@@H](C)C[C@H]2[C@@H]3C[C@H](F)C4=CC(=O)C=C[C@]4(C)[C@@]3(F)[C@@H](O)C[C@@]21C	-3.06%
O=c1[nH]c(=O)n([C@H]2CCCO2)cc1F	-2.4%
N[C@H](Cc1c[nH]c2ccccc12)C(=O)O	11.6%
CCCCOc1cc(C(=O)NCCN(CC)CC)c2ccccc2n1	-21.8%
CC(=O)OCC(=O)[C@@]12N=C(C)O[C@@H]1C[C@H]1[C@@H]3CCC4=CC(=O)C=C[C@]4(C)[C@H]3[C@@H](O)C[C@@]12C	-1.58%
CC(=O)O[C@]1(C(C)=O)CC[C@H]2[C@@H]3C[C@H](C)C4=CC(=O)CC[C@]4(C)[C@H]3CC[C@@]21C	4.25%
CC[C@@H](CO)NCCN[C@@H](CC)CO	3.53%
CCCN1CCCC[C@H]1C(=O)Nc1c(C)cccc1C	-0.063%
CC[N+](CC)(CCNC(=O)C(=O)NCC[N+](CC)(CC)Cc1ccccc1Cl)Cc1ccccc1Cl	13%
CO/N=C1\CN(c2nc3c(cc2F)c(=O)c(C(=O)O)cn3C2CC2)CC1CN (stereo not given)	5.54%
O=C(Nc1ccc(Oc2ccc(Cl)cc2)c(Cl)c1)c1cc(I)cc(I)c1O	0.358%
Nc1ccc(C(=O)Nc2ccccc2N)cc1	-16.7%
CCCCN1CCCC1C(=O)Nc1c(C)cc(C)cc1C (stereo not given)	-5.3%
COC(=O)C1=C(C)NC(C)=C(C(=O)O[C@@H]2CCCN(Cc3ccccc3)C2)[C@@H]1c1cccc([N+](=O)[O-])c1	-0.326%
CN(C)/N=N/c1nc[nH]c1C(N)=O	-3.52%

Structure (SMILES)	activity change, negative = cytotoxic
Cc1ccccc1C(=O)Nc1ccc(C(=O)N2CCCC(N(C)C)c3ccccc32)cc1 (stereo not given)	-26.1%
COC(=O)[C@@H]1CC2=CC(=O)CC[C@]2(C)[C@@]23O[C@@H]2C[C@@]2(C)[C@@H](CC[C@@]24CCC(=O)O4)[C@H]13	17.5%
CC1(C)O[C@@H]2C[C@H]3[C@@H]4CCC5=CC(=O)CC[C@]5(C)[C@@]4(F)[C@@H](O)C[C@]3(C)[C@]2(C(=O)CCl)O1	-5.08%
C=CCc1ccc(O)c(OC)c1	1.9%
NC[C@H]1O[C@H](O[C@H]2[C@H](O[C@@H]3O[C@H](CO)[C@@H](O)[C@H]3O)C(O)[C@H](N)C[C@@H]2N)[C@H](N)[C@@H](O)[C@@H]1O (stereo not given in full)	-1.08% [at 9.22 µM]
CCOc1ccc(NC(=O)CC(C)O)cc1 (stereo not given)	7.13%
C=C1C(=C/C=C2\CCC[C@]3(C)[C@@H]([C@H](C)/C=C/[C@@H](O)C4CC4)CC[C@@H]23)C[C@@H](O)C[C@@H]1O	9.95%
CCOC(=O)c1cccc(N)c1	-0.869%
COc1c(C)c2c(c(O)c1C/C=C(\C)CCC(=O)O)C(=O)OC2	-22%
C/C=C(/C(=C/C)c1ccc(O)cc1)c1ccc(O)cc1	-0.177%
O=c1[nH]c(=O)n([C@H]2C[C@H](O)[C@@H](CO)O2)cc1C(F)(F)F	6.2%
CC(Cc1cccc(C(F)(F)F)c1)NCCOC(=O)c1ccccc1 (stereo not given)	0.316%
O=C1OCCN1/N=C/c1ccc([N+](=O)[O-])o1	-3.11%
O=C1[C@H]2CCCC[C@H]2C(=O)N1CCCCN1CCN(c2nsc3ccccc23)CC1	9.85%
Cc1c(N(C)CS(=O)(=O)O)c(=O)n(-c2ccccc2)n1C	7.76%
CC(C)(C(=O)c1cccnc1)c1cccnc1	8.32%
Oc1ccc(O)cc1	22.5%
CCCCS(=O)(=O)N[C@@H](Cc1ccc(OCCCCC2CCNCC2)cc1)C(=O)O	16.4%
COc1cc2c(cc1OC)C(=O)C(CC1CCN(Cc3ccccc3)CC1)C2 (stereo not given)	-10.6%
CN(C)CC/C=C1\c2ccccc2Sc2ccc(Cl)cc21	-1.7%
